From PubChem BioAssay (NCATS)
“And” between values parts separate entries of the source, which are not always exact repeats. Equal entries are not always repeated. Inconclusive results are not listed. The source made the active and inactive calls. Calls follow the shape of the dose curve; as a rule, active = well fitted curve in the direction sought with a large enough effect; inconclusive = small, poorly fitted or top-dose-only effect, or another doubt; inactive = no such curve, though single readings can be large; an effect the other way counts as inactive or inconclusive.

Assays:
[1] = target: Cytochrome P450 3A7 (Homo sapiens) (UniProt P24462); experiment: Cytochrome P450 family 3 subfamily A member 7 (CYP3A7) small molecule antagonists: luciferase biochemical qHTS assay (AID 1963596); also: % is scaled to controls: 0 for no effect and ±100 for the full control effect; nearly all actives have a fitted effect of over 40% in size
Cytochrome P450 3A7 (Homo sapiens), sequence (P24462 whole entry, looked up): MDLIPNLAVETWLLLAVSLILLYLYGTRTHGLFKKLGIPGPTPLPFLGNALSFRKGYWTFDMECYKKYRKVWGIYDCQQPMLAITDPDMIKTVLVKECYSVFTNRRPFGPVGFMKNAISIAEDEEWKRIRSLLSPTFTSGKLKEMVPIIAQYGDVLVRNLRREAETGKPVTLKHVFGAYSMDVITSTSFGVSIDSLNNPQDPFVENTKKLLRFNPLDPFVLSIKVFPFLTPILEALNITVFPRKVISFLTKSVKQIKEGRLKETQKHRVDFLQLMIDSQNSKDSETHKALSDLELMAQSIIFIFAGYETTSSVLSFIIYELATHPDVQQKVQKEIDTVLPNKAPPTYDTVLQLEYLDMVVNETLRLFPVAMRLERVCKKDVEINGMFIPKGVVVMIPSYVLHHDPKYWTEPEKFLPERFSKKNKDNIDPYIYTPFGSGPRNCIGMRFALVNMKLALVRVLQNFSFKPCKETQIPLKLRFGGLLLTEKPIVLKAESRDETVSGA
In short: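 Enzyme-substrate mix + cpd (DMSO), 10 min RT; + NADPH regen system, 1 h RT; + luciferin detection reagent, 20 min RT; luminescence read. Proluciferin substrate, P450-Glo format, 1536-well qHTS.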

[2] = Viability qHTS for spleen associated tyrosine kinase inhibitor (SYKi) drug resistant MV4-11 cells (AID 1963824); also: nearly all actives have a fitted effect of over 35% in size; also: potency is read from the fitted curve at half-maximal effect
In short: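 CellTiter-Glo luminescence, read 10 min after reagent addition, reports viability after a 72 hr compound exposure. Cells are an MV4-11 line made resistant to SYK inhibition, seeded at 500 per well onto compound-containing plates.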

[3] = Cellular viability qHTS for adrenocortical cancer (ACC) cell line SW-13 (AID 1963989); settings: SW-13 ACC cells viability, CellTiter-Glo, 48 h; activity (max response): hits give low values; also: nearly all actives have a fitted effect of over 65% in size; also: potency is read from the fitted curve at half-maximal effect;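 as to activity (max response): cells grown in serum-free medium with ITS supplement; % is scaled to controls: 0 for no effect and ±100 for the full control effect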
In short: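 Compound titrations (up to 46 uM final, in DMSO) were applied to SW-13 cells for 48 h at 37C/5% CO2. Reading used CellTiter-Glo after 20 min at room temperature; fitted curves yielded IC50 and efficacy.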

[4] = Quantitative highthroughput screen to assess conditional lethalithy of NOMO1 cells grown in RPMI1640 with untreated serum (RPMI+s) (AID 1963876);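 also: 100% = DMSO wells and 0% = empty wells without cells; nearly all actives have a fitted effect of over 35% in size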
In short: (§1)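 Each medium arm—HPLM with 10% dialyzed FBS, or RPMI1640 with 5 mM glucose and 10% untreated or dialyzed FBS—was screened against an 11-point, 3-fold compound titration for 48 h at 37 °C, with CellTiter-Glo luminescence as endpoint.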

[5] = Quantitative highthroughput screen to assess conditional lethalithy of NOMO1 cells grown in RPMI1640 with dialyzed fetal bovine serum (RPMI+ds) (AID 1963877);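 also: series mostly up to about 46 µM; 100% = DMSO control wells and 0% = empty wells; nearly all actives have a fitted effect of over 30% in size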
In short: as §1

[6] = Quantitative highthroughput screen to assess conditional lethalithy of P12 Ichikawa cells grown in Human Plasma-Like Medium with dialyzed fetal bovine serum (HPLM+ds) (AID 1963879); settings: Potency: viability; also: series mostly up to about 46 µM; nearly all actives have a fitted effect of over 35% in size
In short: as §1

[7] = Quantitative highthroughput screen to assess conditional lethalithy of P12 Ichikawa cells grown in RPMI1640 with dialyzed fetal bovine serum (RPMI+ds) (AID 1963880); settings: Potency: P12-Ichikawa viability;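 also: 100% = DMSO wells and 0% = empty wells on each plate; nearly all actives have a fitted effect of over 35% in size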
In short: as §1

[8] = Quantitative highthroughput screen to assess conditional lethalithy of P12 Ichikawa cells grown in RPMI1640 with untreated serum (RPMI+s) (AID 1963881); settings: Potency: viability
In short: as §1

[9] = Cellular viability qHTS for adrenocortical cancer (ACC) cell line NCI-H295R (AID 1963990); also: nearly all actives have a fitted effect of over 60% in size; also: potency is read from the fitted curve at half-maximal effect
In short: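 Readout: CellTiter-Glo luminescence, 20 min RT. Exposure: 48 h, 37C/5% CO2. Cells: NCI-H295R, ITS-DMEM serum-free. Range: up to 46 uM. Analysis: 4PL fit, IC50 plus efficacy.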

[10] = Quantitative highthroughput screen to assess conditional lethalithy of SEM cells grown in Human Plasma-Like Medium with dialyzed fetal bovine serum (HPLM+ds) (AID 1963882)
In short: as §1

[11] = Quantitative highthroughput screen to assess conditional lethalithy of SEM cells grown in RPMI1640 with unreated serum (RPMI+s) (AID 1963883)
In short: as §1

[12] = Quantitative highthroughput screen to assess conditional lethalithy of SEM cells grown in RPMI1640 with dialyzed fetal bovine serum (RPMI+ds) (AID 1963884)
In short: as §1

CN1CCN(c2ccc(OC(F)(F)F)c(Nc3ncc4c(n3)-c3c(c(C(N)=O)nn3CCO)CC4)c2)CC1
active: Potency [2] 20.6 nM and 46.8 nM | Potency [3] 0.1 µM
inactive: Potency [1]

Cc1oc(=O)oc1CN1CCN(c2cc3c(cc2F)c(=O)c(C(=O)O)c2n3C(C)S2)CC1 (stereo unspecified)
inactive: Potency [1] | Potency [4] | Potency [5] | Potency [6] | Potency [7] | Potency [8] | activity (max response) [3] 4.83% and 4.68% | Potency [9]
active: Potency [2] 18.6 µM

CCN1CCCC1CNC(=O)c1cc(S(=O)(=O)CC)c(N)cc1OC (stereo unspecified)
inactive: Potency [1] | Potency [2] | Potency [5] | Potency [6] | Potency [7] | Potency [10] | Potency [11] | Potency [12] | activity (max response) [3] 7.57% and -4.85% | Potency [9]

Cc1cccc(C)c1NC(=O)CN1CCCC1
inactive: Potency [1] | activity (max response) [3] 3.45% | Potency [9]
active: Potency [2] 5.96 µM

CCN(CC)C(=O)c1ccc(O)c(OC)c1
inactive: Potency [1] | Potency [2] | activity (max response) [3] 3.37%

C[C@H]1NCc2cc(-c3ccc4c(=O)c(C(=O)O)cn(C5CC5)c4c3OC(F)F)ccc21
inactive: Potency [1] | Potency [2] | activity (max response) [3] -8.27% | Potency [9]

OC[C@H]1O[C@@H](O[C@@H]2[C@@H](CO)O[C@](O)(CO)[C@H]2O)[C@H](O)[C@@H](O)[C@H]1O
inactive: Potency [1] | Potency [2] | activity (max response) [3] 1.01% and 4.87%

C[C@@H](O)[C@H]1C(=O)N2C(C(=O)O)=C(SCCN=CN)C[C@H]12
inactive: Potency [1] | Potency [2] | activity (max response) [3] -5.98% | Potency [9]

O=C(O)c1ccccc1Nc1cc(Cl)ccc1C(=O)O
inactive: Potency [1] | Potency [2] | activity (max response) [3] -18.2%

Cc1c(N)cccc1C(F)(F)F
inactive: Potency [1] | Potency [2] | activity (max response) [3] 12.6% | Potency [9]

O=c1[nH]c(=O)n([C@H]2C[C@H](O)[C@@H](CO)O2)cc1Br
inactive: Potency [1] | activity (max response) [3] -6.63%
active: Potency [2] 8.41 µM

CC[N+](CC)(CC(=O)Nc1c(C)cccc1C)Cc1ccccc1
inactive: Potency [1] | Potency [2] | activity (max response) [3] 1.59% | Potency [9]

CCCCCCCC(=O)OCC(COC(=O)CCCCCCC)OC(=O)CCCCCCC
inactive: Potency [1] | Potency [2] | activity (max response) [3] 8.32%

CCN(CC)S(=O)(=O)c1ccc(C(=O)O)cc1
inactive: Potency [1] | Potency [2] | activity (max response) [3] -2.24% | Potency [9]

O=C1c2c(O)cccc2Cc2cccc(O)c21
inactive: Potency [1] | Potency [2] | activity (max response) [3] 5.31% | Potency [9]

CCOc1nc2cccc(C(=O)O)c2n1Cc1ccc(-c2ccccc2-c2nn[nH]n2)cc1
inactive: Potency [1] | Potency [2] | activity (max response) [3] 10.5% | Potency [9]

COc1cccc(OC)c1C(=O)N[C@@H]1C(=O)N2[C@@H]1SC(C)(C)[C@@H]2C(=O)O
inactive: Potency [1] | Potency [2] | activity (max response) [3] 11.1%

CCN(CC)C(=O)C1CN2CCc3cc(OC)c(OC)cc3C2CC1OC(C)=O (stereo unspecified)
inactive: Potency [1] | Potency [2] | activity (max response) [3] -2.45%

NC(=O)CC[C@@H](N)C(=O)O
inactive: Potency [1] | Potency [2] | activity (max response) [3] 12.6%

CC(=O)NCc1c(I)c(NC(C)=O)c(I)c(C(=O)O)c1I
inactive: Potency [1] | Potency [2] | activity (max response) [3] 13.2% | Potency [9]

CC[C@@H](CO)NCCN[C@@H](CC)CO
inactive: Potency [1] | Potency [2] | activity (max response) [3] 14% | Potency [9]

C[C@H]1O[C@H](O[C@H]2[C@H](O)[C@@H](O)[C@@H](O[C@H]3[C@H](O)[C@@H](O)[C@H](O)O[C@@H]3CO)O[C@@H]2CO)[C@H](O)[C@@H](O)[C@@H]1N[C@H]1C=C(CO)[C@@H](O)[C@H](O)[C@H]1O
inactive: Potency [1] | Potency [2] | activity (max response) [3] -2.85% | Potency [9]

COc1ccccc1OC(=O)Oc1ccccc1OC
inactive: Potency [1] | activity (max response) [3] 1.52%
active: Potency [2] 5.96 µM

CCOc1cc2ncc(C#N)c(Nc3ccc(F)c(Cl)c3)c2cc1NC(=O)/C=C/CN(C)C
inactive: Potency [1]
active: Potency [2] 0.235 µM | Potency [3] 0.631 µM

NS(=O)(=O)c1ccc(Cl)c(S(N)(=O)=O)c1
inactive: Potency [1] | Potency [2] | activity (max response) [3] -3.32% | Potency [9]

CCC(=O)Nc1cccc(Oc2nc(Nc3ccc(N4CCN(C)CC4)cc3OC)ncc2Cl)c1
active: Potency [2] 2.91 µM and 2.35 µM
inactive: Potency [1] | activity (max response) [3] -16.6%

COc1cc2nc(-c3cc(F)ccc3O)nc(N[C@@H]3CNC[C@H]3C(C)(C)O)c2cc1OC
active: Potency [2] 11.6 nM and 5.3 nM | Potency [3] 6.31 µM | Potency [9] 6.31 µM
inactive: Potency [1]

CC(=O)N[C@@H](Cc1ccc(O)cc1)C(=O)O
inactive: Potency [1] | Potency [2] | activity (max response) [3] -8.88% | Potency [9]

NS(=O)(=O)Cc1noc2ccccc12
inactive: Potency [1] | Potency [2] | activity (max response) [3] 1.85% | Potency [9]

O=c1[nH]c(=O)n([C@H]2C[C@H](O)[C@@H](CO)O2)cc1I
inactive: Potency [1] | activity (max response) [3] -5.04% and -11.6% | Potency [9]
active: Potency [2] 5.25 µM

Cc1cc(=O)n(-c2ccccc2)n1C
inactive: Potency [1] | Potency [2] | activity (max response) [3] 4.16% | Potency [9]

O=C(c1ccco1)N1CCNCC1
inactive: Potency [1] | Potency [2] | activity (max response) [3] -4.62% | Potency [9]

O=C1CC(c2ccc(Cl)cc2)CC(=O)N1
inactive: Potency [1] | Potency [2] | activity (max response) [3] 13.6% | Potency [9]
